PubChem BioAssay
Values without a mark were called inactive. The list shows a part of the results. Calls of active or inactive are those of the source.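 Rule for the calls, unless noted: active = inhibition above the primary screen's cutoff, its mean inhibition plus 3 SD (cut at about 35% in these data); inactive = the rest.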

Key:
[1] = molecular target: Glutathione S-transferase omega-1 (Homo sapiens) (UniProt P78417); assay: recombinant GSTO1 blockers, retest – biochemical, fluorescence polarization, triplicate, counter-screen for RBBP9 inhibitor project, confirmation (AID 2176); conditions: recombinant GSTO1, probe fluorescence polarization; at 5.96 µM; hits give high values;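 note: loss of polarization as inhibitors block binding of rhodamine sulfonate ester activity probe; 0% = GSTO1 with DMSO and 100% = wells lacking GSTO1 enzyme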
Chain of Glutathione S-transferase omega-1 (Homo sapiens) (P78417 whole entry, looked up): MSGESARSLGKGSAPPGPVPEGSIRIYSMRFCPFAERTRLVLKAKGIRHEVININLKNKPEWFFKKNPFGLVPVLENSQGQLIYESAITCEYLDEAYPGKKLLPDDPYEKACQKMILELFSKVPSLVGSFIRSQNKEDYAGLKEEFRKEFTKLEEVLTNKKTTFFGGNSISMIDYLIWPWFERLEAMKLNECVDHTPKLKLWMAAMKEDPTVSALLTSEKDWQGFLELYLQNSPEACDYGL

[2] = molecular target: Platelet-activating factor acetylhydrolase (Homo sapiens) (UniProt Q13093); assay: inhibition of plasma PAF acetylhydrolase – biochemical, fluorescence polarization, human, confirmation (AID 463230;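 active = mean inhibition of the triplicate above the hit cutoff set for the earlier primary screen, cut at about 25% in these data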;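 note: 0% = enzyme with DMSO and 100% = wells lacking pPAFAH enzyme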); conditions: recombinant pPAFAH, FP-Rh probe fluorescence polarization; at 3.39 µM; hits give high values
[3] = molecular target: Serine protease HTRA1 (Homo sapiens) (UniProt Q92743); assay: confirming inhibition of human HTRA1 – biochemical, fluorescence polarization, confirmation (AID 540248;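 active = mean inhibition over three repeats above a set limit taken from the earlier primary screen, cut at about 37% in these data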;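 note: 0% = HTRA1 with DMSO and 100% = wells lacking HTRA1; inhibitors block probe binding so polarization drops and inhibition rises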); conditions: recombinant HTRA1, FP-rhodamine activity-based probe, at 5.96 µM, hits give high values
[4] = molecular target: (Lyso)-N-acylphosphatidylethanolamine lipase (Mus musculus) (UniProt Q8VD66); assay: mouse ABHD4 hydrolase blockers, triplicate – biochemical, fluorescence polarization, confirmation (AID 720658;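 active = mean inhibition across replicates above the hit cutoff set in the primary screen, cut at about 30% in these data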;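 note: 0% = wild-type ABHD4 with DMSO and 100% = catalytically dead S159A mutant with DMSO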); conditions: purified mABHD4, FP-Rh probe fluorescence polarization; at 8.92 µM; hits give high values
[5] = test system: transactivating tegument protein VP16 (Human herpesvirus 1); assay: compounds suppressing VP16-driven luciferase signal – cell-based, luminescence, single concentration, counter-screen for SRC2 inhibitor project (AID 652007; in the data active = inhibition above about 36%); conditions: cell-based VP16 transactivation luciferase reporter, at 8.9 µM, hits give high values
[6] = molecular target: Nuclear receptor coactivator 2 (Homo sapiens) (UniProt Q15596); assay: inhibition of GAL4-SRC2 driven luciferase expression – cell-based, luminescence, HEK293, triplicate, confirmation (AID 652008;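 active = mean inhibition above 46.5%, the solvent-only control mean plus 3 SD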;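 note: 0% = DMSO-treated cells and 100% = Gossypol at 36 µM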); conditions: HEK293 GAL4-SRC2 luciferase reporter, at 8.9 µM, hits give high values
[7] = molecular target: Lytic switch protein BZLF1 (Epstein-Barr virus (strain B95-8)) (UniProt P03206); assay: blockers of Zta-ZRE DNA complex – biochemical, fluorescence polarization, triplicate, confirmation (AID 2361;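 active = mean inhibition across triplicate runs above the hit threshold derived for the original primary screen, cut at about 33% in these data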;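 note: 0% = Zta with DMSO and 100% = wells lacking Zta protein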); conditions: Zta-ZRE DNA binding, at 11.1 µM, hits give high values
Chain of Lytic switch protein BZLF1 (Epstein-Barr virus (strain B95-8)) (P03206 whole entry, looked up): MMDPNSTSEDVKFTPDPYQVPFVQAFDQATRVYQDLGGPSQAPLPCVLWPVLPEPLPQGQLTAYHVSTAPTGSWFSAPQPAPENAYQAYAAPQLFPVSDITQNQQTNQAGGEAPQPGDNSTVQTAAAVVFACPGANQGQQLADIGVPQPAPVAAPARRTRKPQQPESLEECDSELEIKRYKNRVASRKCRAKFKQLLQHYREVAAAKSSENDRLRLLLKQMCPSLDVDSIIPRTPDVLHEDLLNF

[8] = test system: Epstein-Barr virus nuclear antigen 1 (EBNA-1), Human herpesvirus 4; assay: blockers of EBV EBNA-1 binding to DNA – biochemical, fluorescence polarization, counter-screen for ZTA inhibitor project (AID 2362; call rule not given here); conditions: EBNA-1 DNA binding, at 14.8 µM, hits give high values
[9] = molecular target: Receptor-interacting serine/threonine-protein kinase 2 (Homo sapiens) (UniProt O43353); assay: inhibitors of RIPK2 association with NOD2 – fluorescence, CHO cells, BLA complementation, triplicate, confirmation (AID 624370;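 active = mean inhibition across replicates above a set limit taken from the earlier primary screen, cut at about 21% in these data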;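 note: 0% = DMSO-only wells and the high end = clavulanate BLA-blocked wells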); conditions: CCF4 FRET, at 4.98 µM, hits give high values
[10] = BLA reporter readout interference – cell-based, CHO-K1 CMV-bla, CCF4 FRET, fluorescence, artefact control for NOD2-RIPK2 interaction inhibitor project, confirmation (AID 624371;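 active = mean inhibition above the low-control mean inhibition plus three low-control SD, cut at about 11% in these data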;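 note: 0% = DMSO only wells and 100% = clavulanate high control wells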); conditions: CCF4 FRET ratio, counterscreen, at 4.98 µM, hits give high values
[11] = molecular target: Photoreceptor-specific nuclear receptor (Homo sapiens) (UniProt Q9Y5X4); assay: corepressor-releasing ligands of human NR2E3 – biochemical, TR-FRET, confirmation (AID 2379; in the data active = activation above about 20%); conditions: cell-free NR2E3 corepressor release, 5 h, at 3.98 µM, hits give high values
Chain of Photoreceptor-specific nuclear receptor (Homo sapiens) (Q9Y5X4 whole entry, looked up): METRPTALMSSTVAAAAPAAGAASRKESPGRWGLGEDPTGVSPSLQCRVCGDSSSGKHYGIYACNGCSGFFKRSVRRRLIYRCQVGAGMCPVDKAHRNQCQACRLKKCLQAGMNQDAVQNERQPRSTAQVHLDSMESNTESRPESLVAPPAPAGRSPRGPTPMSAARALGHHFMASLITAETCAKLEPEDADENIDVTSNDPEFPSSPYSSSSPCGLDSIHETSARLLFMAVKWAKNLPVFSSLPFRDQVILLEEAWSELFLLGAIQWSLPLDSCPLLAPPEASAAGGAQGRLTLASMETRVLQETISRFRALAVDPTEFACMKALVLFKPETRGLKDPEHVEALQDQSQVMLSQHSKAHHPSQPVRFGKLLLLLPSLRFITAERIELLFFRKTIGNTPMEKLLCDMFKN

[12] = molecular target: Peroxisome proliferator-activated receptor gamma (Homo sapiens) + Nuclear receptor corepressor 2 (Homo sapiens) (UniProt P37231+Q9Y618); assay: agonists of PPARg-NCOR2 corepressor interaction, counter-screen for NR2E3 agonist project, biochemical, TR-FRET (AID 504787; in the data active = inhibition above about 20%;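 note: 0% = DMSO vehicle and 100% = wells without protein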); conditions: TR-FRET PPARg-NCOR2 coregulator interaction, at 3.98 µM, hits give high values
Chain of Peroxisome proliferator-activated receptor gamma (Homo sapiens) + Nuclear receptor corepressor 2 (Homo sapiens) (P37231 whole entry, looked up): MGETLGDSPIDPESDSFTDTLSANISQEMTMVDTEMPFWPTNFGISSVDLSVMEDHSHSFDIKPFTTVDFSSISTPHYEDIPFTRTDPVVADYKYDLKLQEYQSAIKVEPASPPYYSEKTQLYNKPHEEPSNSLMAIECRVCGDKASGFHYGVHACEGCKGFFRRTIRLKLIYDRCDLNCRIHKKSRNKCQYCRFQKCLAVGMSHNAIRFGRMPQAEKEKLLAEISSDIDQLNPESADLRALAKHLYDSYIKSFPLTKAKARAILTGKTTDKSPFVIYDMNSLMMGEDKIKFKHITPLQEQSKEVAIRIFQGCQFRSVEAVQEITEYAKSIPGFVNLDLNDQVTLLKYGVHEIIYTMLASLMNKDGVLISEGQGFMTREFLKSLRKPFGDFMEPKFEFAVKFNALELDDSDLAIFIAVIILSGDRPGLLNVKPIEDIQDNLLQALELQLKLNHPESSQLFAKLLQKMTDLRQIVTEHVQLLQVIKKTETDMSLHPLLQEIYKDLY
Chain of Peroxisome proliferator-activated receptor gamma (Homo sapiens) + Nuclear receptor corepressor 2 (Homo sapiens) (Q9Y618 whole entry, looked up): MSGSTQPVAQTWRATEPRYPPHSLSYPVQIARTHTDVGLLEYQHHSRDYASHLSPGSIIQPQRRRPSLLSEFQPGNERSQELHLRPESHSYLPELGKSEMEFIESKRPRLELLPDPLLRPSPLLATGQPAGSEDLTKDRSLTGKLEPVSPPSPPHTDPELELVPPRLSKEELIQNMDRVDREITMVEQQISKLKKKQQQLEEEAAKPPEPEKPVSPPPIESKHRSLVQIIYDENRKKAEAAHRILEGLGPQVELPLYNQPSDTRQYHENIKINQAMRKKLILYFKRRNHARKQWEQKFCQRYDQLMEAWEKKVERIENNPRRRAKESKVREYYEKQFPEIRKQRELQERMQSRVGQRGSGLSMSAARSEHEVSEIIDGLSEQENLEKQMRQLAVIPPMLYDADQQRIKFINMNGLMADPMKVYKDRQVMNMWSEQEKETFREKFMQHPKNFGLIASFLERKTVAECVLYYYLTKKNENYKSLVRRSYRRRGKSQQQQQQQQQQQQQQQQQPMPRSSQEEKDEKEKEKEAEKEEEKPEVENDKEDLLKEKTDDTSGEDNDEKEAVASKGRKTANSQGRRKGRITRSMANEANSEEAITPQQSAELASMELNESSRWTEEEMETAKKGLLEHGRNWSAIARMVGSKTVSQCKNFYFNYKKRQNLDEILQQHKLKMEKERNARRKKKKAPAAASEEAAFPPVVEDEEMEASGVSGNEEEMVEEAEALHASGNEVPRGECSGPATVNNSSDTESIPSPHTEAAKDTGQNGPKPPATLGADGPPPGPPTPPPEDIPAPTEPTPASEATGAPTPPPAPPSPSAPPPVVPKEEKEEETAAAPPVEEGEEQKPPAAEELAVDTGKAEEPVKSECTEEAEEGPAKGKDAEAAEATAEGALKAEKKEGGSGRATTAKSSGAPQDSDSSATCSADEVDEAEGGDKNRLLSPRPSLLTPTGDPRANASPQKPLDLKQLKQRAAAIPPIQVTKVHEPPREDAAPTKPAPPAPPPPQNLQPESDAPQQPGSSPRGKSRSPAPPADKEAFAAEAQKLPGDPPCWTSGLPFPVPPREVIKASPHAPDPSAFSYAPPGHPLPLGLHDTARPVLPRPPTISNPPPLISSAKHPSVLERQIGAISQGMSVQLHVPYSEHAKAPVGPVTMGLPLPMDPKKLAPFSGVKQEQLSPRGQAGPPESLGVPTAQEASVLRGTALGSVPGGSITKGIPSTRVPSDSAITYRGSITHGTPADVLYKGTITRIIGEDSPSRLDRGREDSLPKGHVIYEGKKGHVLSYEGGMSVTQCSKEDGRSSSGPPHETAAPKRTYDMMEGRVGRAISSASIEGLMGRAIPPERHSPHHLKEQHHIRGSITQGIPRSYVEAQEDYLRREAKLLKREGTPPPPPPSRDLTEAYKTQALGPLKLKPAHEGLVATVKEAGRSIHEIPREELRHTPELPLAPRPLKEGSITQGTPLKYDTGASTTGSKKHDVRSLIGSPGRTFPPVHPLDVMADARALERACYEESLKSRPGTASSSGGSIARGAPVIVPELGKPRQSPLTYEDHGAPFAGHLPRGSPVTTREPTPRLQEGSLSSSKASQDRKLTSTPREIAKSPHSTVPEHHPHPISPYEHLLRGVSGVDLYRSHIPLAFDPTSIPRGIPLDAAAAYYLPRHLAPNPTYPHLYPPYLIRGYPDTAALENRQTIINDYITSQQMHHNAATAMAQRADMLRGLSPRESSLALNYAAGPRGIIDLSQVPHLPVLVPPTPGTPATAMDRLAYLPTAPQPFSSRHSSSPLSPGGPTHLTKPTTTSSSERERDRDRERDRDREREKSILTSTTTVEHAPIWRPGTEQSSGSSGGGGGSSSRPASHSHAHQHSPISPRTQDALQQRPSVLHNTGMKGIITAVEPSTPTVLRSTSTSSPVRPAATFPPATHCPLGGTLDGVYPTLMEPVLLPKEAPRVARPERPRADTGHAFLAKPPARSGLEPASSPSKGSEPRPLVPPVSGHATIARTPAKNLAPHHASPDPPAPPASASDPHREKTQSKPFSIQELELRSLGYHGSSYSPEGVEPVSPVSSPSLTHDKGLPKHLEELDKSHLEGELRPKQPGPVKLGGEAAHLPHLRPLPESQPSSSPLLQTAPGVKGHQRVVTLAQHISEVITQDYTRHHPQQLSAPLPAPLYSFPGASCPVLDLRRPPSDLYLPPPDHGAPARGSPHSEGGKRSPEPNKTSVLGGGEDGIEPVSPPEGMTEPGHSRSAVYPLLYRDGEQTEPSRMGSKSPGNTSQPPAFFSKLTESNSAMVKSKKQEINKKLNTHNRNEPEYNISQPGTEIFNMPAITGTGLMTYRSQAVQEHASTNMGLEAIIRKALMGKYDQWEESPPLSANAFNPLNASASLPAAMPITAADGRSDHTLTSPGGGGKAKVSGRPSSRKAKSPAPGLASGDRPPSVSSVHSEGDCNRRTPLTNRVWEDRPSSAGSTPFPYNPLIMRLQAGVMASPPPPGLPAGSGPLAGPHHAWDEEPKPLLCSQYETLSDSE

[13] = molecular target: Oxytocin receptor (Homo sapiens) (UniProt P30559); assay: oxytocin receptor activation, retest of hits – fluorescence, CHO-OTR cells, triplicate, confirmation (AID 434963;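 active = mean activation above about 20% derived from the earlier single-dose screen, limit read from the data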;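 note: peak over minimum fluorescence ratio per well during a 100 second FLIPR read; 0% = DMSO alone and 100% = oxytocin high control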); conditions: Fluo-8 calcium fluorescence, agonist, at 3 µM, hits give high values
Chain of Oxytocin receptor (Homo sapiens) (P30559 whole entry, looked up): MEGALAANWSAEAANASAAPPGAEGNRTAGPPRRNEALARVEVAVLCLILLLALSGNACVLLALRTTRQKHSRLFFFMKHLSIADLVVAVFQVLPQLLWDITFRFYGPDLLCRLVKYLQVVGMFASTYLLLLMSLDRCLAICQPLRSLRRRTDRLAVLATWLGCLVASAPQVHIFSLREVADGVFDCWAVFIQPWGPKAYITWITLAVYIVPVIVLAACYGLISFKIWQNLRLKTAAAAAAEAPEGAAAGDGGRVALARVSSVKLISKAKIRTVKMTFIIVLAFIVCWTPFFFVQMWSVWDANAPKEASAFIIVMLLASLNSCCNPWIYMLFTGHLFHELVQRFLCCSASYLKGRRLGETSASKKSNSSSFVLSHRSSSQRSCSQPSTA

[14] = molecular target: Vasopressin V1a receptor (Homo sapiens) (UniProt P37288); assay: activators of vasopressin V1R in CHO cells – cell-based, triplicate, fluorescence, counter-screen for OXTR agonist project (AID 434991;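 active = mean activation over triplicate exceeds the hit threshold set in the earlier primary screen, cut at about 20% in these data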;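 note: peak over basal fluorescence ratio within a 100 second read; 0% = DMSO alone and 100% = 3 nM vasopressin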); conditions: Fluo-8 calcium fluorescence, at 3 µM, hits give high values
Chain of Vasopressin V1a receptor (Homo sapiens) (P37288 whole entry, looked up): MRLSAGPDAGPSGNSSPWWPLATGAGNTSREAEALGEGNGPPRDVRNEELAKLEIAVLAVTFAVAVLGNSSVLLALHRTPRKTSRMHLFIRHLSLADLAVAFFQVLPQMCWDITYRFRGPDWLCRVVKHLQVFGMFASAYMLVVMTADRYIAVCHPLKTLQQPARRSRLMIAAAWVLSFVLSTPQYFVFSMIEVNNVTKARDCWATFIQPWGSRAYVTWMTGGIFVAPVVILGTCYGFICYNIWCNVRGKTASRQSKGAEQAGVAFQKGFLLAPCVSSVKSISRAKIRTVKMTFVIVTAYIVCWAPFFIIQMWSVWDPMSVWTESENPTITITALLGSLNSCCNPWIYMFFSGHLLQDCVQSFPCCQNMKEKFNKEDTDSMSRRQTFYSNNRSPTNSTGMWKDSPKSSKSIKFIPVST

[15] = molecular target: Galanin receptor type 2 (Homo sapiens) (UniProt O43603); assay: blockers of human galanin receptor 2 – cell-based, confirmation (AID 866; in the data active = inhibition above about 27%;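 note: cells stimulated with galanin at about its EC80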); conditions: GALR2-expressing cells, antagonist mode, at 4 µM, hits give high values
[16] = nonspecific BLA reporter inhibition – CHO NFAT-bla cells, FRET readout, counter-screen for GALR2 antagonist project, confirmation (AID 867;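 active = inhibition above the mean inhibition across tested compounds plus 3 SD, cut at about 27% in these data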;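 note: 0% = 500 nM thapsigargin stimulated wells and 100% = unstimulated BSA only wells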); conditions: beta-lactamase FRET, thapsigargin-stimulated, at 4.2 µM, hits give high values

**Q.** For O=S(=O)(O)Oc1c[nH]c2ccccc12, which inhibition [1] is on record?
**A.** Its inhibition is 51.2% (active).

**Q.** For Cc1ccc(SCC2=NNC(=O)C2)cc1, which inhibition [1] is on record?
**A.** Its inhibition is 11.5%.

**Q.** With NNC(=O)c1oc2nc(-c3ccccc3)cc(-c3ccco3)c2c1N as the compound, how does the inhibition [1] read?
**A.** The inhibition was 3.35%.

**Q.** And the inhibition [2]?
**A.** The inhibition was 18.2%.

**Q.** With CC(C)(C)n1cnnc1Sc1ccc([N+](=O)[O-])cn1 as the compound, how does the inhibition [1] read?
**A.** Its inhibition is 28.1%.

**Q.** Which inhibition [1] does the source give for Cn1c(SCC(=O)N/N=C/c2ccc(O)c(O)c2)nc2ccccc21 here?
**A.** The inhibition was 3.76%.

**Q.** What about the inhibition [3] of the same compound?
**A.** The inhibition was 72.4% (active).

**Q.** And the inhibition [4]?
**A.** The inhibition was 14.6%.

**Q.** Which inhibition [1] does the source give for CC(C)(C)OC(=O)c1c(N)n(CCCN2CCCC2=O)c2nc3ccccc3nc12 here?
**A.** Its inhibition is 57.9% (active).

**Q.** What does the source list for Cc1ccc(N(Cc2cc(=O)[nH]c3ccccc23)C(=O)CCl)cc1?
**A.** inhibition [1]: 90% (active); inhibition [5]: 33.7%; inhibition [6]: 51.6% (active)

**Q.** With CN1CCN(CCCNC(=O)c2ccc(/C=C3\Oc4ccccc4N(Cc4ccc(Cl)cc4)C3=O)cc2)CC1 as the compound, how does the inhibition [7] read?
**A.** Its inhibition is 51.8% (active).

**Q.** What about the inhibition [8] of the same compound?
**A.** Its inhibition is -1.35%.

**Q.** What about the inhibition [9] of the same compound?
**A.** The inhibition was 29% (active).

**Q.** What about the inhibition [10] of the same compound?
**A.** The inhibition was 12% (active).

**Q.** What does the source list for N#Cc1c(N)nc2c3c(sc(=N)c2c1N)NC(=O)CC3c1ccccc1Cl (configuration not stated)?
**A.** activation (reported as inhibition) [11]: -9.26%; inhibition [12]: -7.41%

**Q.** What does the source list for CCOc1cc(/C=C(\C#N)c2nc(-c3cccs3)c(NC(C)=O)s2)ccc1O?
**A.** activation [13]: 31.9% (active); activation [14]: 25.4% (active)

**Q.** With COc1cccc(-n2c(=S)[nH]c3c(oc4ccccc43)c2=O)c1 as the compound, how does the activation (reported as inhibition) [11] read?
**A.** The activation (reported as inhibition) was 14.3%.

**Q.** And the inhibition [12]?
**A.** The inhibition was 8.55%.

**Q.** Which inhibition [7] does the source give for COc1ccc(N2CCN(C(=O)CN3C(=O)COc4ccccc43)CC2)cc1 here?
**A.** Its inhibition is -8.37%.

**Q.** What about the inhibition [8] of the same compound?
**A.** The inhibition was -9.94%.

**Q.** What does the source list for CN(C)CCCN(C(=O)c1ccc(S(=O)(=O)N2CCCCCC2)cc1)c1nc2ccc(Br)cc2s1?
**A.** activation [13]: 6.69%; activation [14]: 11.3%

**Q.** With COc1cc2[nH]c(=S)n(Cc3ccc(C)o3)c(=O)c2cc1OC as the compound, how does the activation (reported as inhibition) [11] read?
**A.** Its activation (reported as inhibition) is -5.72%.

**Q.** What about the inhibition [12] of the same compound?
**A.** Its inhibition is -2.05%.

**Q.** Which results are given for CCN1CCN(CCNC(=O)c2ccc(/C=C3/Sc4ccccc4N(Cc4cccc(C)c4)C3=O)cc2)CC1?
**A.** inhibition [7]: 49.5% (active); inhibition [8]: 1.16%

**Q.** With C#CCOCCOCCOCCNc1nc(N2CCN(C(=O)CCCCCCCCCCNC(=O)[C@H]([C@@H](C)CC)n3cc(CCCCN=C(N)N)nn3)CC2)nc(N2CCN(C(=O)CCCCCCCCCCNC(=O)[C@H](CO)n3cc(CCCSC)nn3)CC2)n1 as the compound, how does the inhibition [7] read?
**A.** The inhibition was 57.5% (active).

**Q.** And the inhibition [8]?
**A.** The inhibition was 1.4%.

**Q.** For CN(Cc1ccccc1)Cc1ccccc1F, which activation (reported as inhibition) [11] is on record?
**A.** The activation (reported as inhibition) was -2.78%.

**Q.** What about the inhibition [12] of the same compound?
**A.** Its inhibition is -3.03%.

**Q.** Which inhibition [15] does the source give for CC1=C/C(=N\OS(=O)(=O)c2ccccc2)C=CC1=O here?
**A.** Its inhibition is 90% (active).

**Q.** What about the inhibition [16] of the same compound?
**A.** The inhibition was 83.7% (active).

**Q.** And the inhibition [1]?
**A.** The inhibition was 7.61%.
